This passage reports growth results from PubChem BioAssay (NCI).

The panel holds about 83,000 compounds, 20% with a hit somewhere; the sample as a whole holds those more often.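 Single-dose data. Exposure time 48 hours. Values below 10 considered active.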 Active and inactive are the calls of the source.

The assay concerns K-562 leukemia. In words: NCI-60 one-dose screen, 48 h (100 = growth as untreated, 0 = no growth, -100 = all killed). The settings on record: 10 µM.
For the molecule `CCCCCCCNc1nc(C=O)ncc1-c1ccc(C(F)(F)F)cc1`, the growth was 89.4% (inactive).
For the molecule `C#Cc1ccc(-n2c(/C=C/c3ccc4ccccc4n3)nc3ncccc3c2=O)cc1`, the growth was 3.17% (active).
For `O=C1c2ccc3c4c(ccc(c24)C(=O)N1CCNCc1ccccc1)C(=O)N(CCNCc1ccccc1)C3=O`, the growth was 1.04% (active).
As to `CCN(CC)Cc1cc(Nc2ccnc3cc(Cl)ccc23)ccc1OC`, the growth was 45.1% (inactive).
As to `Nc1ccc2c(c1)C1(CCC2)NC(=O)NC1=O` (stereo unspecified), the growth is 95.8% (inactive).
Take `O=C(Nc1cccc(Cl)c1)Nc1nccs1`: the growth was 85.8% (inactive).
On to `N=C(N)c1ccc(-c2ccc(-c3cccs3)s2)s1`, for which the growth was -68% (active).
In the case of `O=C1NC(=O)N(Cc2ccccc2)CC1Br` (stereo unspecified), the growth is 37.4% (inactive).
In the case of `COc1cc(C(=O)N2CCN(c3ccccc3OC)CC2)c(N)cc1OCCCN1CCN(c2ccccc2OC)CC1`, the growth was 8.81% (active).
For the molecule `CN(C)CCN=c1nc2c(c(N)n1-c1ccccc1)c(=S)n(-c1ccccc1)c(=S)n2-c1ccccc1`, the growth is -11.4% (active).
Take `CCOC(=O)c1ccc(NC(=O)Nc2ncc(Cl)cc2Cl)cc1`: the growth is 79.4% (inactive).
Take `CN(C)N=Nc1nn(C(=O)Nc2ccc(Cc3ccccc3)cc2)c2ccccc12`: the growth was 18.4% (inactive).
In the case of `CC(=O)N(C)c1ccc(Nc2ccc(Nc3ccc(N(C)C(C)=O)cc3)c3c2C(=O)c2ccccc2C3=O)cc1`, the growth was 55.8% (inactive).
Then `CCOC(=O)C1(CC(C)C)CCOC1=O` (stereo unspecified), with 97.8% (inactive).
Next, `COc1ccc2c(c1)nc(N)c1c3cccnc3cn21`: 18.4% (inactive); `CSCCCNC(=O)c1ccc2c(c1)/C(=C/c1[nH]c(C)cc1C)C(=O)N2`: 49.1% (inactive).
